DAT uptake mod: changed hDAT dopamine uptake under cocaine IC80, either direction, primary screen, cocaine antagonist project, cell-based, LLC-PK1 hDAT, [14C]-dopamine uptake, MLSMR; Sodium-dependent dopamine transporter (Homo sapiens), Q01959; LLC-PK1 hDAT cells, [14C]-dopamine uptake with cocaine IC80; actives deviate in either direction; B-score at 10 µM; 110,000 compounds, 1.3% hits; AID 449768, 2010;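 active = Z score or B-score, a plate-position-corrected score, falls beyond the plate's 99.7% confidence bounds, in either direction; inactive = both scores lie inside the 99.7% bounds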;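 also: scored against the spread of the other compound wells on the same plate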
CYP2C19 inhib: blockers of cytochrome P450 2C19 activity – biochemical, luminescence, ADME assay, primary screen | P33261 | CYP2C19 Supersomes, luciferin-H EGE luminescence, 30 min | inhibition, % at 5 µM | 96,000 compounds, 21% hits | AID 778, 2007;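 active = CYP2C19 inhibition above a set limit at 5 µM in the primary screen, cut at about 50% in these data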;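 also: plate controls were negative control wells for no effect and 2.5 mM tranylcypromine positive control for full effect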
CYP2C9 activ: human CYP2C9 activators, primary screen, biochemical, luminescence; 96,000 compounds, 1.4% hits; Cytochrome P450 2C9 (Homo sapiens), P11712; recombinant CYP2C9, luciferin-H conversion; hits give high values; factor 1 = untreated enzyme, 0 = blocked; activation factor at 5 µM;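 active = activation factor of 2 or more for CYP2C9 at a 5 µM dose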;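 also: 0 = sulfaphenazole-blocked wells and 1 = vehicle-only wells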
Target sequence (P11712 whole entry, looked up): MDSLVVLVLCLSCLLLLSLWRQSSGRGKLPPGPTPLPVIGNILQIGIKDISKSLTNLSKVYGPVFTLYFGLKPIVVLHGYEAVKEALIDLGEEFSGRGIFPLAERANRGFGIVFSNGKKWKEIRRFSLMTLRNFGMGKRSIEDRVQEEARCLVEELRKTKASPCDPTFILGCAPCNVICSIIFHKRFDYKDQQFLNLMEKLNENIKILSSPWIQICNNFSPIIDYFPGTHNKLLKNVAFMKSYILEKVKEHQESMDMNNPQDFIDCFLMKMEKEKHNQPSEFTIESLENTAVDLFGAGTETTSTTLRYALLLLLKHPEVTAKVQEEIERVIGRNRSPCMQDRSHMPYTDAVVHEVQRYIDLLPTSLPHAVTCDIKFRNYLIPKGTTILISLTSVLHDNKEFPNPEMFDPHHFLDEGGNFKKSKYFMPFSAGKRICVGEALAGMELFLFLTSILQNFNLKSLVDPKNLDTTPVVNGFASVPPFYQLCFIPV
D1 allo mod: D1 CRE-luciferase signal change, two-sided – cell-based, HEK293 D1, dopamine EC30, D1 allosteric modulator project, primary screen; 58,000 compounds, 5.9% hits; dopamine EC30 potentiation; actives deviate in either direction; D(1A) dopamine receptor (Homo sapiens), P21728; B-score at 10 µM;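 active = luminescence count or its row- and column-corrected plate score outside the 99.7% band of the plate's sample wells, on either side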
CYP2C9 inh: blockers of cytochrome P450 2C9 activity – biochemical, luminescence, ADME assay, primary screen | inhibition, % at 5 µM | CYP2C9 Supersomes, luciferin-H conversion | 96,000 compounds, 20% hits | P11712;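 active = blocking of liver enzyme CYP2C9 beyond about 50% at 5 µM, limit read from the data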
CYP2C19 act: human CYP2C19 activators, primary screen, biochemical, luminescence; recombinant CYP2C19, luciferin-H EGE luminescence; hits give high values; 0 = fully inhibited enzyme, 1 = untreated enzyme; Cytochrome P450 2C19 (Homo sapiens), P33261; AID 1025, 2008; activation factor at 5 µM; 96,000 tested, under 10 active;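 active = activation factor of at least 2 at 5 µM in the primary screen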;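 also: 0 = wells with 2.5 mM tranylcypromine and 1 = vehicle-only wells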
Numbers without * were called inactive; x = not tested or not shown. The list is not random: actives were taken first. Their share in the collection is about 28%.

SMILES	DAT uptake mod	CYP2C19 inhib	CYP2C9 activ	D1 allo mod	CYP2C9 inh	CYP2C19 act
COc1cc(NC(=O)c2ccccc2)cc(OC)c1	1.99	19.0	0.9	-1.16	7.4	0.8
Cc1cc(C)c(N=C2CCCN2Cc2ccccc2)c(C#N)c1	3*	x	x	x	x	x
COC(=O)c1nc2nc(C)cc(=O)n2[nH]1	-0.264	-0.4	1	x	4.3	1
Cc1ccc(C2=CSC3=NCCN23)c(C)c1	-0.0405	56.3*	1	0.613	2.4	0.4
COCCCNC(=O)c1ccc(Cn2c(=O)c3ccccc3n(Cc3ccccc3C)c2=O)cc1	0.298	77.6*	0.2	x	80.2*	0.2
O=S(=O)(c1cccs1)N1CN(Cc2ccccc2)c2nc3ccccc3nc21	1.99	-11.6	1	x	0.9	1.1
O=C(CSc1n[nH]c(-c2ccncc2)n1)NC1CCS(=O)(=O)C1 (stereo not given)	0.0835	13.1	0.3	-0.384	72.2*	0.9
O=C(Cn1c(=O)oc2cc(S(=O)(=O)N3CCCC3)ccc21)N1CCc2ccccc2C1	-0.0717	2.6	0.4	x	63.7*	1
CCOc1ccc(C(F)(F)F)cc1NC(C)=O	0.0301	4.3	1	1.1	3.6	1
CCCCN=CC1=C(O)C(C(=O)OC)C(C)(C)CC1=O (stereo not given)	-0.938	23.4	1.1	-0.0889	-9.1	0.8
CC(C)N=Cc1c(O)[nH]c2ccccc12	-1.31	5.4	0.5	x	54.5*	0.9
Cc1c(Cl)cccc1Nc1nc(N)nc(CSc2ncccn2)n1	1.55	52.5*	0.3	0.316	67.3*	0.5
CCCC(=NCC(=O)O)C1=C(O)C(C(=O)OC)C(C)(C)CC1=O (stereo not given)	-0.154	5.7	1	0.427	-1.2	0.9
O=C(O)c1cc(S(=O)(=O)N2CCOCC2)c(Sc2ccccn2)cc1Sc1ccccn1	0.0179	4.8	0.8	-0.0766	22.2	1
COc1cc(S(=O)(=O)N2CCCCC2)ccc1NC=O	x	-4.2	1.3	-4.25*	-27.4	1
COc1ccc2nc(NC(=O)CSc3nnnn3C3CCCCC3)sc2c1	0.233	12.8	0.9	-0.119	12.7	0.9
CCOc1ccc(N(CC(=O)Nc2ccc3c(c2)OCCO3)S(=O)(=O)c2c(C)noc2C)cc1	-0.442	0.0	0.9	-0.466	7.7	1
Cc1ccc(CNC(=O)CCCC(=O)O)cc1	-0.522	-10.9	0.9	x	14.5	1.1
COC(=O)c1[nH]c2ccc(C)cc2c1NS(=O)(=O)c1ccc(F)c(C)c1	x	75.5*	0.5	-0.0461	52.1*	0.2
COc1ccc(S(=O)(=O)N(CC(C)C)CC(C)C)c2cccnc12	-0.851	43.7	0.1	x	91.7*	0.6
NC(=O)NCCC1=CCCCC1	x	-1.2	0.9	x	5.3	1
COc1cccc(C2c3c(-c4cc(Cl)c(C)cc4O)n[nH]c3C(=O)N2Cc2cccnc2)c1 (stereo not given)	-1.06	42.8	0.3	x	72.0*	0.6
O=C(NC1CCCCC1)N1CCC(n2cnc3ccccc32)CC1	-0.439	-7.8	1.2	0.0586	-16.7	1.1
CC(C)COc1ccc(C(=O)NCc2ccco2)cc1	-7.84*	18.0	0.8	0.0651	21.6	0.8
CC(NC(=O)C1CCCC1)c1ccc2c(c1)OCCO2 (stereo not given)	-0.138	3.4	0.8	x	20.3	1
SMILES	DAT uptake mod	CYP2C19 inhib	CYP2C9 activ	D1 allo mod	CYP2C9 inh	CYP2C19 act
Cc1ccc(N=Nc2c(N)[nH]n3c(=O)c4c(nc23)CCCC4)cc1	x	-11.6	1.1	x	-13.0	1.1
CC(=O)c1cccc(N(C(=O)c2cnccn2)C(C(=O)NCc2ccccc2)c2ccco2)c1 (stereo not given)	0.877	53.0*	0.8	x	23.1	0.5
COc1ccccc1OC(C)C(=O)Nc1nc(-c2ccc(S(=O)(=O)N3CCOCC3)cc2)cs1 (stereo not given)	-0.443	37.0	0.1	x	93.3*	0.6
CC(NC(=O)NC1CCCCC1)C(c1cccs1)N1CCN(c2ccccc2)CC1 (stereo not given)	-1.77	30.2	0.7	x	26.5	0.7
Cc1ccc(CSCCNC(=O)/C=C/c2ccccc2Cl)cc1	-0.238	4.2	0.9	x	7.6	1
CN=C1S/C(=C\c2cccn2-c2cccc(Br)c2)C(=O)N1C	-0.125	x	x	x	x	x
COCCCNC(=O)CCn1c(=O)c2ccccc2n(CC(=O)Nc2ccc(C)cc2C)c1=O	-1.1	78.0*	0.3	0.312	66.8*	0.2
CCCOc1ccccc1-n1sc2c(c1=S)-c1cc(OC)cc3c1N(C(=O)C3=O)C2(C)C	-2.4	61.8*	0.2	x	80.1*	0.4
CC(=O)Nc1ccc(NS(=O)(=O)c2cn(C)c(=O)n(C)c2=O)cc1	-0.621	-16.7	1.2	-0.289	-15.3	1.2
Cc1ccsc1/C=C/c1ccc2cccc(O)c2n1	-2.28	56.8*	0.3	x	72.6*	0.4
CCOC(=O)c1sc(NC(=O)CSc2nc(-c3ccco3)cc(C(F)(F)F)n2)c(C#N)c1C	0.176	42.8	0.3	x	74.1*	0.6
Cc1ccc(S(=O)(=O)N2CN(Cc3ccco3)c3nc4ccccc4nc32)cc1	0.78	75.5*	0.1	x	90.0*	0.2
Cn1c(C2CC(=O)N(Cc3ccccc3)C2)nc2ccccc21 (stereo not given)	-1.2	76.2*	0.9	x	14.5	0.2
O=C(CSc1nnc(-c2ccco2)n1Cc1ccccc1)NC(=O)NCc1ccccc1	-0.865	61.9*	0.7	0.987	29.5	0.4
CCCOc1ccc(CCN2CCC(=O)NC2=O)cc1C	-0.389	23.5	0.8	1.11	23.0	0.8
Cc1ccc2nc(-c3cccc(NC(=O)c4ccco4)c3)[nH]c2c1	1.55	90.6*	0.1	-1.66	90.8*	0.1
CCOC(=O)CSc1nnc([C@@H](NC(=O)OC(C)(C)C)C(C)C)o1	0.584	5.5	1	-0.606	2.2	0.9
Cc1ncc([N+](=O)[O-])n1CCOC(=O)c1ccc(Cl)cc1Cl	0.141	50.9*	0.8	x	22.3	0.5
COc1ccc(-n2c(COc3ccc4ccccc4c3)nnc2SCC(=O)NCc2ccco2)cc1	0.00289	46.5	0.5	x	51.5*	0.5
CCOc1ccc(N(CC(=O)Nc2nccs2)S(=O)(=O)c2c(C)noc2C)cc1	-1.16	70.6*	0.4	0.208	64.0*	0.3
CCOC(=O)C(C)Oc1c(Br)cc(C2NC(=O)NC(C)=C2C(C)=O)cc1OCC (stereo not given)	0.802	57.9*	0.4	x	55.1*	0.4
